Results as given in PubChem BioAssay (NCI).
About 83,000 compounds went through this panel and 20% of them were active in at least one assay; those are over-represented in the sample as a whole.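 96-well plates, one dose, 48 hours. Percent growth reported; active if below 10.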 A number with no mark means an inactive call. Calls of active or inactive are those of the source.

These molecules were tested on M14 melanoma (assay: NCI-60 one-dose screen, 48 h (100 = growth as untreated, 0 = no growth, -100 = all killed)). Details: 10 µM unless noted.
Method: Growth inhibition of the M14 human tumor cell line is measured as a screen for anti-cancer activity. Cells are grown in 96 well plates and exposed to the test compound for 48 hours. Compounds are tested at a single concentration, which is 10^-5 M for most compounds. The reported endpoint is percent growth (GI% or GIPRCNT), where numbers from 0 - 100% represent growth inhibition, and numbers from -100% - 0 represent cell death. For example, a value of 40 represents 60% growth inhibition. A value of 0 means no net growth occurred over the course of the experiment. A value of -40 indicates 40% of cells at the beginning of the experiment died by the end of the experiment. A value of -100 means all cells are dead at the end of the experiment.
NCI-60 Human Tumor Cell Lines Screen was performed using the standard one-dose NCI protocol, which is described in more detail at https://dtp.cancer.gov/discovery_development/nci-60/default.htm.
Compounds with GIPRCNT values below 10 were considered active. Activity score was based on GIPRCNT using the following formula: […]
Score is 0 for GIPRCNT values of 100 or above, 50 for GIPRCNT values of 0, and 100 for GIPRCNT values of -100.

SMILES | growth
CCOC(=O)c1ccc(NC(=O)CSC(N)=O)cc1 | 94.8%
COc1ccccc1-[n+]1cc(-c2ccc(-c3ccccc3)cc2)n2c1CCCCC2 | 11.1%
CN(C)CCCN1c2ccccc2CCc2ccccc21 | 128%
Oc1ccc(-c2nnc3c4[nH]ccc4ncn23)cc1 | 104%
O=C(c1ccc(OCCN2CCCCC2)cc1)c1c(-c2ccc(O)cc2)sc2cc(O)ccc12 | 93.3%
CC(=O)NC1C(O[C@H]2C[C@H]3[C@@H]4CC=C5C[C@@H](O)CC[C@]5(C)[C@H]4CC[C@]3(C)[C@H]2[C@H](C)C(=O)CCC(C)C)OCC(O)C1O (stereo not given in full) | -22.2% (active)
O=[N+]([O-])c1ccc(N=Nc2c(NNc3ccc([N+](=O)[O-])cn3)cc(S(=O)(=O)O)c3ccccc23)nc1 | 60.6%
Clc1ccc(-c2nc(-c3cccs3)no2)cc1 | 105%
CC1(C)CC(=O)c2cc3c(N)c(C(=O)Nc4ccc(Cl)cc4)sc3nc2C1 | 107%
CN1C(=O)C(C(=O)/C=C/c2ccccc2C(=O)O)C(=O)N(C)C1=O | 99%
COc1cc(-c2nc(-c3ccc(-c4nc5ccc(F)cc5[nH]4)cc3)no2)cc(OC)c1OC | 43.6%
Nc1c(Br)cc2c(c1Br)Cc1cc(Cl)ccc1-2 | 106%
O=C1Nc2ccccc2/C1=C\c1nc(C2CCN(S(=O)(=O)c3ccc(F)cc3)CC2)n2ccccc12 | 61.5%
COc1cccc(C2C(C#N)=C(N)Oc3cc4c(cc32)OCO4)c1 (stereo not given) | 0.938% (active)
C/C(=N\NC(=O)CSc1nc2ccccc2c(=O)n1CCc1ccc(S(N)(=O)=O)cc1)c1ccc(Br)cc1 | 70.3%
O=C(CC(=O)C(F)(F)C(F)(F)C(F)(F)F)c1cc2ccccc2o1 | 106%
COc1cc(NC(=O)CSc2nc3ccc(Cl)cc3c(=O)n2Cc2ccccc2)cc(OC)c1OC | 73.4%
Cc1cc(C#Cc2ccc(C(C)(C)C)cc2)ccc1-n1c(/C=C/c2c(Cl)cccc2Cl)nc2ccccc2c1=O | 106%
CC(C)(C)c1ccc(OC(=O)Nc2ccccc2)cc1 | 96.5%
CN(C)c1ccc(/C=C\c2cccc[n+]2C)cc1 | 69.6%

SMILES | growth
CC(C)(C)[Si](C)(C)OC1[C@@H](O[Si](C)(C)C(C)(C)C)[C@@H](CNC(=O)NC(=O)NC(=O)CCl)O[C@H]1n1cnc2c(NC(=O)Nc3ccccc3)ncnc21 (stereo not given in full) | 64.7%
COC(=O)[C@@H](Cc1c[nH]c2ccccc12)NC(=O)/C=C/c1ccccc1 | -37.5% (active)
Cc1cccc(N=NC(=S)NNc2cccc(C)c2)c1 | 108%
COC(=O)c1ccc2c(c1)nc(-c1cc3ccccc3[nH]c1=O)n2-c1cc(C(C)(C)C)[nH]n1 | 58.2%
CCOC(=O)c1cc(N)nc2ccccc12 | 108%
CC(C)CCC(=O)[C@@H](C)[C@H]1[C@@H](OC2OCC(O)C(O)C2NS(C)(=O)=O)C[C@H]2[C@@H]3CC=C4C[C@@H](O)CC[C@]4(C)[C@H]3CC[C@]12C (stereo not given in full) | -53.1% (active)
COc1ccc(-n2c(COc3ccc(F)cc3)n[nH]c2=S)cc1 | 112%
COc1ccc2nc3ccccc3c(NCc3ccc(C)cc3)c2c1 | 28.7%
CCN1CCN(Cc2ccc(NC(=O)Nc3ccc(-n4ccc5c(NC(=O)c6ccccc6)nccc54)cc3)cc2C(F)(F)F)CC1 | -65.1% (active)
CC(C)(C)c1nn(-c2ccccc2)c2c1C(=O)CSC(c1ccc3c(c1)OCO3)N2 (stereo not given) | 91.3%
Cc1cc(-c2ccc(N=Nc3c(S(=O)(=O)O)cc4cc(S(=O)(=O)O)cc(O)c4c3O)c(C)c2)ccc1N=Nc1c(S(=O)(=O)O)cc2cc(S(=O)(=O)O)cc(O)c2c1O | 103%
C=CCOC(=O)C1=C(C)NC2=C(C(=O)CCC2)C1c1ccc(F)cc1 (stereo not given) | 96.1%
CN(C)c1nc(-c2cccs2)n2nc(-c3ccc(Cl)cc3)cc2n1 | 61.4%
O=C(/C=C/c1cn(-c2ccccc2)nc1-c1ccccc1)OCc1cn(-c2cccc([N+](=O)[O-])c2)nn1 | 91.3%
CCCCCc1c(C)[nH]c(/C=C2\N=C(c3ccc[nH]3)C=C2Oc2ccc(OC)cc2)c1C | -94.7% [100 µM] (active)
CCCCSc1ncnc2c1ncn2C1CCCCO1 (stereo not given) | 103%
ClC1(Cl)C2CCCCCCC21 (stereo not given) | 98.7%
O=c1c2cc(Cl)ccc2oc2ccc(OCCCCCN3CCCCCC3)cc12 | 45.2%
O=C(Nc1cccc(Cl)c1)Nc1ccccc1Cl | 106%
COc1ccc(-n2nc(C(=O)Nc3ccc(F)cc3)nc2-c2cc(OC)c(OC)c(OC)c2)cc1 | 110%
